In PubChem BioAssay AID743449 (Broad Institute, 2014) one finds inhibition data, which are given here for 41 molecules.

Out of some 9,900 compounds screened, about 90 (0.9%) were called active. Inconclusive results (about 2%) are left out. This is one part of a sample in which actives are shown more often than they occur.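 The calls were made as follows: active = mean normalized replicate activity at least 50 and at least half of replicates each reaching 50; inconclusive = only one of the two criteria met; inactive = neither criterion met.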

The assay can be described thus: reduction of CTGF mRNA in DLD1 cells – DLD1 colon cancer cells, RT-qPCR, single point, primary screen (AID 743449).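 Also: 0% = neutral control wells and 100% = dasatinib control wells; higher means stronger suppression of CTGF expression like dasatinib.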 The note with it: 24 h, at 12.5 µM, hits give high values.
Usually inhibition stands for the change of the read-out against control, counted positive when it falls. `COc1ccccc1C#Cc1ccc([C@@H]2[C@@H](CO)N3CCCCN(C(=O)C4CCC4)C[C@H]23)cc1`: the inhibition is 4.8% (inactive).

For `COc1ccc2c3c(n(C)c2c1)[C@@H](CO)N(CC1CC1)CC31CN(S(=O)(=O)c2cn(C)cn2)C1`, the inhibition was 10% (inactive).

`Cc1ccc(S(=O)(=O)N2CC[C@@H]3[C@H]2c2cc(-c4cccc(C(=O)N(C)C)c4)ccc2N[C@@H]3CO)cc1`: the inhibition was 68.4% (active).

For `CO[C@@H]1CN(C)C(=O)c2cc(NC(=O)Nc3ccccc3F)ccc2OC[C@H](C)N(CCC(F)(F)F)C[C@H]1C`, the inhibition was 21% (inactive).

On to `CO[C@@H]1CN(C)C(=O)c2ccc(NC(=O)c3nc4ccccc4s3)cc2OC[C@@H](C)N(Cc2cccnc2)C[C@@H]1C`, for which the inhibition was 1.63% (inactive).

With `CNC[C@H]1Oc2c(NC(=O)Nc3cccc4ccccc34)cccc2C(=O)N([C@@H](C)CO)C[C@H]1C`, the inhibition is -2.92% (inactive).

For `C[C@H](CO)N1C[C@H](C)[C@@H](CN(C)S(=O)(=O)c2cn(C)cn2)OCc2ccccc2-c2ccccc2C1=O`, the inhibition was 13.5% (inactive).

For the molecule `CCCNC(=O)N1[C@H](C#N)[C@@H](c2ccc(C#Cc3cccc(F)c3)cc2)[C@@H]1CO`, the inhibition was 69.7% (active).

With `O=C(CN1CCOCC1)N1CC[C@@H]2[C@H](CO)Nc3ccc(-c4ccccc4F)cc3[C@@H]21`, the inhibition was -17.8% (inactive).

In the case of `O=C(NC[C@H]1N[C@H](CO)[C@@H]1c1ccc(-c2cncnc2)cc1)C1CCCCC1`, the inhibition is -7.65% (inactive).

For `COc1ccc(C(=O)N2C[C@H]3[C@@H](c4ccccc42)[C@@H](CO)N3Cc2ccccc2Cl)cc1`, the inhibition was -11.9% (inactive).

Regarding `CCCNC(=O)N1[C@@H]2Cn3c(cccc3=O)[C@H]1[C@@H](C(=O)N1CCC(Cc3ccccc3)CC1)[C@@H]2CO`, the inhibition was -24.7% (inactive).

On to `C[C@H]1CN([C@@H](C)CO)C(=O)c2ccccc2-c2ccccc2CO[C@H]1CN(C)Cc1ccc(Oc2ccccc2)cc1`, for which the inhibition is 47.8% (inactive).

For `O=C(c1cccc(F)c1)N1CCCCN2[C@H](C1)[C@H](c1ccc(C#CC3(O)CCCC3)cc1)[C@@H]2CO`, the inhibition was 24% (inactive).

For the molecule `COc1ccccc1S(=O)(=O)N1CC[C@@H]2[C@H]1c1cc(-c3cccc(C#N)c3)ccc1N(C)[C@H]2CO`, the inhibition was 62.1% (active).

As for `C[C@@H]1CN([C@@H](C)CO)C(=O)CCCn2nncc2CO[C@H]1CN(C)C(=O)c1cc(-c2ccccc2)on1`, the inhibition is -32.7% (inactive).

With `O=C(NCC1CC1)[C@H]1[C@H](CO)[C@H]2Cn3c(ccc(-c4cccnc4)c3=O)[C@H]2N1Cc1cocn1`, the inhibition is -2.27% (inactive).

Turning to `C[C@@H]1CN([C@H](C)CO)C(=O)c2ccccc2-c2ccccc2CO[C@@H]1CN(C)Cc1ccc2c(c1)OCCN2C`, the inhibition was 68.3% (active).

For the molecule `O=C(C[C@H]1CC[C@H]2NC[C@H](O)COC[C@@H]2O1)N1CCc2ccccc2C1`, the inhibition is 1.25% (inactive).

In the case of `CCNC(=O)C[C@H]1CC[C@@H]2[C@H](COC[C@H](O)CN2C(=O)C2CCCC2)O1`, the inhibition is -1.66% (inactive).

For the molecule `C[C@@H]1CN([C@H](C)CO)C(=O)c2ccccc2-c2ccccc2CO[C@@H]1CN(C)Cc1ccc(Oc2ccccc2)cc1`, the inhibition is 83.9% (active).

As to `N#Cc1cccc(-c2ccc3c(c2)[C@@H]2[C@@H](CCN2S(=O)(=O)c2ccc(F)cc2)[C@@H](CO)N3)c1`, the inhibition was 22.5% (inactive).

On to `C[C@H](CO)N1C[C@H](C)[C@H](CN(C)C(=O)c2cc(-c3ccccc3)on2)OCc2cnnn2CCCC1=O`, for which the inhibition was 29.3% (inactive).

As to `CN(C)CC(=O)N1CC2(C1)[C@H](c1ccccc1)[C@H](CO)N2S(C)(=O)=O`, the inhibition was -45.5% (inactive).

Regarding `C[C@@H]1CN([C@H](C)CO)C(=O)c2ccccc2-c2ccccc2CO[C@@H]1CN(C)Cc1cccnc1`, the inhibition was -8.82% (inactive).

Turning to `COc1ccc(S(=O)(=O)N(C)C[C@@H]2Oc3c(NC(=O)c4nc5ccccc5s4)cccc3C(=O)N([C@@H](C)CO)C[C@@H]2C)cc1`, the inhibition was 34.9% (inactive).

As to `C/C=C/c1cccc(-c2nc(C(=O)N3CCCCC3)cc3c2[C@@H](CCO)N(C(=O)NC(C)C)C3)c1`, the inhibition is -19.7% (inactive).

In the case of `C/C=C/c1ccc2c(c1)[C@@H]1[C@@H](CCN1S(=O)(=O)c1ccccc1OC)[C@H](CO)N2C`, the inhibition was -5.93% (inactive).

For `C[C@H](CO)N1C[C@H](C)[C@@H](CN(C)S(C)(=O)=O)Oc2ncc(-c3ccc(F)cc3)cc2C1=O`, the inhibition was 15.8% (inactive).

For the molecule `O=C(C[C@@H]1CC[C@@H]2[C@H](COC[C@H](O)CN2C(=O)c2ccc(F)cc2)O1)N1CCCCC1`, the inhibition is 4.67% (inactive).

For the molecule `COc1ccccc1NC(=O)N1CCCCN2[C@H](CO)[C@H](c3ccc(-c4cccc(C#N)c4)cc3)[C@@H]2C1`, the inhibition is 52.5% (active).

As for `CCS(=O)(=O)N1CC2(CN(C(=O)c3ccc(F)cc3)[C@@H](CO)c3[nH]c4cc(OC)ccc4c32)C1`, the inhibition is 11.6% (inactive).

As to `COc1ccccc1NC(=O)N1CCCCN2[C@@H](CO)[C@H](c3ccc(-c4cccc(C#N)c4)cc3)[C@@H]2C1`, the inhibition is 75% (active).

With `O=S(=O)(c1ccccc1)N1CCCCN2[C@H](CO)[C@H](c3ccc(C#CC4CCCC4)cc3)[C@H]2C1`, the inhibition is -84.2% (inactive).

Take `COc1ccccc1NC(=O)N1CCCCN2[C@@H](CO)[C@@H](c3ccc(-c4cccc(C#N)c4)cc3)[C@@H]2C1`: the inhibition is -18.2% (inactive).

On to `C[C@H](CO)N1C[C@H](C)[C@@H](CN(C)C(=O)Nc2ccccc2)OCCCC[C@H](C)Oc2ccc(NC(=O)Nc3ccccc3)cc2C1=O`, for which the inhibition is 20% (inactive).

On to `C[C@@H](NC(=O)C[C@@H]1CC[C@H]2[C@@H](COc3ccc(NC(=O)C4CCOCC4)cc3C(=O)N2C)O1)c1ccccc1`, for which the inhibition is -5.56% (inactive).

Regarding `C[C@@H]1CN([C@@H](C)CO)C(=O)c2cc(NC(=O)Nc3ccccc3)ccc2O[C@@H](C)CCCCO[C@@H]1CN(C)C(=O)Nc1ccccc1`, the inhibition is 62.7% (active).

Take `O=C(c1cccc(F)c1)N1CCCCN2[C@H](CO)[C@H](c3ccc(C#CC4(O)CCCC4)cc3)[C@H]2C1`: the inhibition was 11.6% (inactive).

As for `CN1CCN(C(=O)C[C@H]2CC[C@H]3[C@@H](COc4ccc(NC(=O)C5CCOCC5)cc4C(=O)N3C)O2)CC1`, the inhibition is -56% (inactive).

`C[C@@H]1CN([C@H](C)CO)C(=O)c2ccccc2-c2ccccc2CO[C@@H]1CN(C)C(=O)Nc1cccc(C(F)(F)F)c1`: the inhibition is 14.3% (inactive).
